Compound activity deposited in PubChem by National Center for Advancing Translational Sciences (NCATS).
This is a sample that favours compounds with a hit; in the whole collection about 3.8% have one here.
HT1080NT lethal – qHTS for induction of synthetic lethality in tumor cells producing 2HG: qHTS for the HT-1080-NT fibrosarcoma cell line; HT-1080-NT fibrosarcoma viability, CellTiter-Glo ATP luminescence, 48 h; Potency, µM (doses to about 46.1 µM), most hits filed as cytotoxic; 360,000 tested, 1.6% active; AID 686970, 2013;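 also: NT is the 2HG producing partner of a matched IDH1 knockdown line; nearly all actives have a fitted effect of over 55% in size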
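Viability of the 2HG-overproducing fibrosarcoma line after 48 hours of compound exposure at 37 degrees C was determined by luminescence with CellTiter-Glo, and concentration-effect curves were then fitted and categorized.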
HepG2 tox – qHTS for Inhibitors of TGF-b: Cytotox Counterscreen. 410,000 tested, 0.76% active. Potency, µM (doses to about 46.1 µM), most hits filed as cytotoxic. HepG2 CAGA-GFP viability, ATP luminescence, 18 h
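HepG2 CAGA-GFP cells (1000/well, DMEM with 1% FBS) received compound, then TGF-beta at 500 pg/mL final, and were incubated 18 hours at 37 degrees C. Viability was read by CellTiter-Glo luminescence. Media-only wells were set as complete cell-killing and DMSO as no toxicity.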
ATXN viability – Viability Counterscreen for Primary qHTS for Inhibitors of ATXN expression; 400,000 tested, 0.49% active; Potency, µM (highest dose often 56.7 µM), usual class: cytotoxic; S2 cells (HEK-293 line with an ATXN2-luciferase reporter) viability, CellTiter-Fluor protease fluorescence, 24 h; AID 651635, 2014; also: nearly all actives have a fitted effect of over 40% in size
TGFb inhibitor – qHTS for Inhibitors of TGF-b | HepG2 CAGA-GFP TGF-b/SMAD3 reporter, GFP fluorescence, 18 h; TGF-beta stimulated, 500 pg/mL final | Potency, µM (doses to about 46.1 µM), hits mostly inhibitors | 410,000 tested, 1.2% active; also: nearly all actives have a fitted effect of over 65% in size
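Using HEPG2 CAGA-GFP reporter cells at 1000 cells/well, we pinned test compounds, stimulated with recombinant TGF-beta (500 pg/mL final) and measured total well GFP after 18 h.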
ATXN2 expr inh – Primary qHTS for Inhibitors of ATXN expression; AID 1745845, 2022; Potency, µM (titrated, usually from 57 µM), hits mostly inhibitors; HEK-293 ATXN2-luciferase reporter, luminescence, 24 h; 360,000 tested, 0.72% active; also: nearly all actives have a fitted effect of over 55% in size
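qHTS (up to 57 uM final) was run with 24 h compound exposure of reporter cells at 37 °C. Each well was multiplexed: SteadyGlo luminescence measured ATXN2-luciferase expression after a fluorogenic Gly-Phe-AFC viability readout (25 uM final).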
HT1080 IDH1KD tx – qHTS for induction of synthetic lethality in tumor cells producing 2HG: qHTS for the HT-1080-IDH1KD cell line. HT-1080 IDH1 knockdown viability, ATP luminescence, 48 h. Potency, µM (series often up to 46.1 µM), most hits filed as cytotoxic. 360,000 tested, 2% active. AID 686971, 2013
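After a 2 h attachment period, IDH1KD HT-1080 cells took pin-transferred compound for 48 h at 37 °C; ATP-based luminescence after 10 min room-temperature reagent incubation reported viability.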
Hits are given with their value; n = inactive; u = inconclusive; x = not tested or not shown. Calls follow the shape of the dose curve; as a rule, active = well fitted curve in the direction sought with a large enough effect; inconclusive = small, poorly fitted or top-dose-only effect, or another doubt; inactive = no such curve, though single readings can be large; an effect the other way counts as inactive or inconclusive.

SMILES	HT1080NT lethal	HepG2 tox	ATXN viability	TGFb inhibitor	ATXN2 expr inh	HT1080 IDH1KD tx
CCN(CCCNC(=O)CN1N=C(c2ccc(OC)cc2)CCC1=O)c1cccc(C)c1	x	n	x	u	x	x
O=S(=O)(NC1CCN(Cc2ccccc2)CC1)c1ccc(F)c(F)c1	n	n	n	n	x	n
Cn1nnnc1Sc1ncnc2scc(-c3ccccc3Cl)c12	x	n	u	u	20µM	x
O=C(CCl)N(O)c1ccc(C=Cc2ccccc2)cc1	n	n	6.7µM	u	u	n
CCc1nnc(N/N=C/c2ccccc2Cl)n1N	u	13µM	n	11µM	n	16µM
CSc1ccc2c(c1)C(N1CCN(C)CC1)Cc1ccc(F)cc1S2 (stereo unspecified)	u	n	n	u	x	u
c1cc(-c2cnn3cc(-c4ccc(OCCN5CCCCC5)cc4)cnc23)ccn1	x	x	x	x	3.9µM	x
Cc1ccc(SC[C@H](Cc2ccccc2)N2CC[C@@H](C(C)(C)C)CCC2=O)cc1	x	n	x	n	x	x
OC(CNCc1ccc(-c2ccccc2)cc1)c1ccccc1 (stereo unspecified)	21µM	22µM	n	u	n	29µM
Cc1ccccc1NC(=O)c1ccccc1OCC(=O)Nc1ccc(Br)cc1	x	n	x	u	x	x
O=C(Nc1ccccc1O)c1c(O)c2c([nH]c1=O)CCCC2	u	n	u	12.6µM	n	u
O=C1C=C(/C=C/c2ccccc2)C[C@@H](c2ccc(F)cc2)C1	n	n	n	u	n	n
c1ccc2sc(Sc3ncnc4sccc34)nc2c1	n	n	n	u	n	u
Fc1ccc(N2CCN(c3ncnc4[nH]ncc34)CC2)cc1	x	n	u	n	n	x
O=[N+]([O-])c1ccc(O)c(-c2cc(C(F)(F)F)nc(-c3ccccc3)n2)c1	2.31µM	n	u	u	x	n
CCc1nc2ccc(C(=O)Nc3cc(-c4ccccc4)ccc3OC)cn2c1N(C)CCCc1ccccc1	u	n	n	n	n	u
Fc1ccc(C(c2ccc(F)cc2)N2CCN(C/C=C/c3ccccc3)CC2)cc1	u	6.31µM	u	u	n	u
Cn1ccc2cc(S(=O)(=O)N3CCN(C(=O)Nc4cccc(F)c4)CC3)ccc21	x	n	n	n	n	x
Cc1ccc(Nc2nc(C)c(NC(=O)c3ccc(C)cc3)c(Nc3ccc(C)cc3)n2)cc1	x	n	n	14.1µM	u	x
COc1ccc(C(CNC(=O)c2ccc(-c3ccccc3Cl)o2)N2CCOCC2)cc1 (stereo unspecified)	n	n	n	n	n	n
Cc1ccc(/C=N/Nc2nncn2N)cc1	u	n	n	11µM	n	u
Cc1ccc(NC(=O)NCCOCCn2c(=O)oc3ccccc32)cc1C	x	n	n	u	n	x
COc1cccc(C2C(=O)N(C3CCCCC3)CC(=O)N2Cc2ccc(Cl)cc2)c1 (stereo unspecified)	x	n	x	u	x	x
O=C(Nc1ccc2c(c1)OCO2)c1cnn2c(C(F)(F)F)cc(-c3ccco3)nc12	n	n	n	n	n	n
COc1ccc(N(CC(=O)Nc2ccc(C)c(C)c2)S(=O)(=O)c2ccc(C)cc2)cc1OC	x	n	n	n	n	x
SMILES	HT1080NT lethal	HepG2 tox	ATXN viability	TGFb inhibitor	ATXN2 expr inh	HT1080 IDH1KD tx
CCOc1ccc(S(=O)(=O)NCc2ccccn2)cc1NC(=O)c1ccccc1F	0.92µM	n	n	n	n	u
Fc1ccc(/C=C2\CCCC3=C2Nc2ncnn2C3c2ccc(F)cc2)cc1 (stereo unspecified)	7.3µM	n	18µM	u	25µM	6.5µM
CCOc1ccc(C(=O)N(Cc2ccc(C(C)C)cc2)Cc2ccco2)cc1	x	n	x	u	x	x
C=CCC(Nc1ccccc1)C12C=CC(O1)C(C(=O)OC)=C2C(=O)OC (stereo unspecified)	u	14µM	x	u	u	u
NCCNC[C@@H]1COC2(CCCCCCCCCCC2)O1	14.6µM	n	n	u	n	u
O=C(NCc1ccncc1)c1cnn(-c2ncc3c(n2)-c2ccccc2CC3)c1C1CC1	x	x	n	x	x	x
O=C1C=C(Nc2cccnc2)c2ccccc2C1=O	23.1µM	4.47µM	x	3.55µM	u	23.1µM
N#CC1=C(N)NC(SCC(=O)c2ccccc2)=C(C#N)C12CCCC2	n	n	n	n	n	n
O=C(Nc1ccccc1)Nc1ccc(-c2ccc(C(=O)[C@H]3CCC[C@H]3C(=O)O)cc2)cc1	x	x	x	x	n	x
O=C(c1ccccc1)c1ccc2ccccc2c1	n	n	n	n	n	n
CCOC(=O)N/N=C/c1cn(Cc2ccc(F)cc2)c2ccccc12	u	n	n	2.2µM	x	n
Cc1ccc(/C=N/NC(=O)c2cc(-c3cccnc3)nc3ccccc23)cc1	1.5µM	n	n	u	n	1.3µM
O=c1cc(C(F)(F)F)[nH]c2ccc(OC(F)(F)F)cc12	u	n	n	u	u	21µM
CCC(=O)N1CCN(c2ccccc2NC(=O)c2ccc([N+](=O)[O-])o2)CC1	u	n	n	16µM	n	n
C=CCc1cccc(/C=N/NC(=O)CNc2cccc3ccccc23)c1O	u	n	u	u	u	u
CC(C)=CCN1CCN(CCC2=C(C)CCCC2(C)C)CC1CCO (stereo unspecified)	n	n	n	n	n	n
COc1ccc(C(=O)c2[nH]c(N)c(C(=O)NCCc3c[nH]c4ccccc34)c2-c2ccc(Br)cc2)cc1	u	x	n	x	n	u
CC1CC(C)(C)Nc2ccc(N=O)cc21 (stereo unspecified)	15µM	n	u	u	x	18µM
COc1cccc(NC(=O)Cn2cc(S(=O)(=O)N3CCCC3)c(S(=O)(=O)N3CCCC3)c2)c1	x	n	n	n	n	x
Cc1noc(C)c1COc1cccc(C(=O)OC(C)C(=O)Nc2ccc3c(c2)OCO3)c1 (stereo unspecified)	10µM	n	u	n	n	5µM
COc1ccccc1NC(=O)Nc1nc(C(N)Cc2ccc(Cl)cc2)cs1 (stereo unspecified)	u	n	u	u	u	u
